{"source": "PubChem BioAssay AID743326", "about": "(National Center for Advancing Translational Sciences (NCATS), 2014)", "note": "Values without a mark were called inactive. Activity calls are given as the source filed them. Calls follow the shape of the full dose curve. Numbered stars: 1 amine (or outer) side, 2 acyl side, 3 side chain; on linkers, the order of the positions; unused ones are H or OH. Bridge positions count the residues as written; N and C are the ends. Square brackets hold non-standard residues; d marks the D form. Peptide text beside a SMILES is read from it. I, II: the chains in the order shown. Actinocin(9to1) = Cc1c2oc3c(C)ccc(C(=O)[*:1])c3nc-2c(C(=O)[*:2])c(N)c1=O; NMeV = CN[CH](C(=O)O)C(C)C; Sar = CNCC(=O)O", "data": [{"assay": "qHTS profiling of Chloroquine Analogs as inhibitors of Plasmodium falciparum (DD2) proliferation", "conditions": "Potency: Plasmodium falciparum Dd2 proliferation inhibition; series mostly up to 28.7 µM; activity change, negative = inhibition: at the top concentration", "source_text": "Plasmodium falciparum is a virulent malarial parasite that kills 1-2 million people worldwide each year. Transmitted by mosquitoes, the sporozoite form of the parasite enters the blood stream to infect hepatocytes, where they become merozoites that infect red blood cells (erythrocytes). Within erythrocytes, merozoites begin a […] cycle of growth and division, after which the parasite is released to infect new red blood cells. Gametocytes, which form within erythrocytes as well, circulate in the bloodstream and are ingested by the mosquito, thereby completing the life cycle. To profile malarial isolates for differential chemical responses and to identify inhibitors of malarial growth, an assay that measures P. falciparum growth and replication within erythrocytes was employed. This assay uses a DNA binding fluorescent dye (SYBR Green) to detect parasite DNA following cell lysis. Because mature erythrocytes lack DNA, only Plasmodium-derived DNA is detected.\nThe SYBR Green viability assay was adapted from a method described previously (Plouffe et al., 2008). For screening 3 ul culture medium was dispensed into 1536 well black clear bottom plates (Aurora Biotechnologies) using a Multidrop Combi (Thermo Fisher Scientific Inc.), 23 nL compounds in DMSO were added by a pin tool (Kalypsys), and 5 ul of erythrocytes infected with P. falciparum (0.3% parasitemia, 2.5% hematocrit final concentration) were added. The plates were incubated at 37 C in a humidified incubator in 5% CO2 for 72 h, and 2 ul lysis buffer (20 mM Tris HCl, 10 mM EDTA, 0.16% saponin, 1.6% triton X, 10X SYBR Green I supplied as 10,000X […] by Invitrogen) was added to each well. The plates were mixed for 25 sec with gentle shaking and incubated overnight at room temperature in the dark. The following morning, fluorescence intensity at 485(14) nm excitation and 535(25) nm emission wavelengths was measured on an EnVision (Perkin Elmer) plate reader. Plate reads were normalized relative to the control inhibitor (0.29 uM artemisinin) and vehicle (DMSO) wells present on each plate and then corrected by an algorithm using vehicle-only control plates at the beginning and end of the compound plate stack.", "values": [{"compound": "CCCCCCCCCCOc1cc2c(=O)c(C(=O)OCC)c[nH]c2cc1OCC", "activity change, negative = inhibition": "-98.2%"}, {"compound": "O=C(Nc1ccc(Cl)cc1)Nc1ccc(Cl)c(Cl)c1", "activity change, negative = inhibition": "176%"}, {"compound": "COC(=O)C1C2CC3c4[nH]c5cc(OC)ccc5c4CCN3CC2CC(OC(=O)c2cc(OC)c(OC)c(OC)c2)C1OC", "note": "(stereo not given)", "activity change, negative = inhibition": "196% [at 57.5 µM]"}, {"compound": "CCN(CC)CCCC(C)Nc1ccnc2cc(Cl)ccc12", "note": "(stereo not given)", "activity change, negative = inhibition": "193%"}, {"compound": "Cc1cccc(C)c1NC(=O)C(C)N", "note": "(stereo not given)", "activity change, negative = inhibition": "-16% [at 14.2 µM]"}, {"compound": "COc1ccc2nc3cc(Cl)ccc3c(Nc3cc(CN4CCCC4)c(O)c(CN4CCCC4)c3)c2n1", "activity change, negative = inhibition": "-103%"}, {"compound": "CCCC(=O)O[C@]1(C(=O)CCl)[C@H](C)C[C@@H]2[C@H]3CCC4=CC(=O)C=C[C@]4(C)[C@@]3(F)C(=O)C[C@@]21C", "activity change, negative = inhibition": "173%"}, {"compound": "CC[C@@H](C)[C@H]1O[C@]2(CC[C@H]1C)C[C@@H]1C[C@@H](CC=C(C)[C@@H](O[C@H]3C[C@H](OC)[C@@H](O[C@H]4C[C@H](OC)[C@@H](O)[C@H](C)O4)[C@H](C)O3)[C@@H](C)C=CC=C3CO[C@@H]4[C@H](O)C(C)=C[C@@H](C(=O)O1)[C@]34O)O2", "activity change, negative = inhibition": "-103%"}, {"compound": "COc1ccc(CCN(C)CCCC(C#N)(c2ccc(OC)c(OC)c2)C(C)C)cc1OC", "note": "(stereo not given)", "activity change, negative = inhibition": "178%"}, {"compound": "C[C@H](N)CN1CCc2ccc(Br)cc21", "Potency": "1880 nM (active)"}, {"compound": "CCCCN(CCCC)CCC(O)c1cc2c(Cl)cc(Cl)cc2c2cc(C(F)(F)F)ccc12", "note": "(stereo not given)", "activity change, negative = inhibition": "210% [at 14.2 µM]"}, {"compound": "CCOc1ccc(F)cc1C1(O)C(N)=Nc2ccc(Cl)cc21", "note": "(stereo not given)", "Potency": "66.8 nM (active)"}, {"compound": "COc1cc2c(Nc3ccc(NC(=O)c4ccccc4)cc3)ncnc2cc1OCCCN1CCOCC1", "Potency": "749 nM (active)"}, {"compound": "CN([C@@H](Cc1ccc(OS(=O)(=O)c2cccc3cnccc23)cc1)C(=O)N1CCN(c2ccccc2)CC1)S(=O)(=O)c1cccc2cnccc12", "activity change, negative = inhibition": "200%"}, {"compound": "CC(CNC1CCCCC1)OC(=O)c1ccccc1", "note": "(stereo not given)", "activity change, negative = inhibition": "-39.4% [at 14.2 µM]"}, {"compound": "C[C@@H]1[C@@H](CC(C[C@H]2O[C@@H]3O[C@]4(C)CC[C@@H]5[C@H](C)CC[C@@H]([C@H]2C)[C@@]35OO4)C(=O)NCc2ccc(F)cc2)O[C@@H]2O[C@]3(C)CC[C@H]4[C@H](C)CC[C@@H]1[C@@]24OO3", "note": "(stereo not given in full)", "activity change, negative = inhibition": "-100%"}, {"compound": "O=CN(O)CCCP(=O)(O)O", "activity change, negative = inhibition": "-91.1%"}, {"compound": "COc1cc(C=CC(=O)CC(=O)C=Cc2ccc(O)c(OC)c2)ccc1O", "Potency": "5300 nM (active)"}, {"compound": "C[C@@H]1CC[C@H]2[C@@H](C)C(=O)O[C@@H]3OC4(C)CC[C@@H]1C32OO4", "note": "(stereo not given in full)", "activity change, negative = inhibition": "171% [at 57.5 µM]"}, {"compound": "CC[C@H]1OC(=O)[C@H](C)[C@@H](O[C@H]2C[C@@](C)(OC)[C@@H](O)[C@H](C)O2)[C@H](C)[C@@H](O[C@@H]2O[C@H](C)C[C@H](N(C)C)[C@@H]2O)[C@](C)(O)C[C@@H](C)CN(C)[C@H](C)[C@@H](O)[C@]1(C)O", "activity change, negative = inhibition": "-94.5%"}, {"compound": "CCc1ccc(OCc2ccccc2C(=O)Nc2ccc3nc(C)cc(N)c3c2)cc1", "activity change, negative = inhibition": "-100%"}, {"compound": "CN1C[C@H](C(=O)N[C@]2(C)O[C@@]3(O)[C@@H]4CCCN4C(=O)[C@H](Cc4ccccc4)N3C2=O)C[C@@H]2c3cccc4[nH]cc(c34)C[C@H]21", "activity change, negative = inhibition": "180%"}, {"compound": "C[C@@H]1[C@@H](C(=O)C[C@H]2O[C@@H]3O[C@]4(C)CC[C@@H]5[C@H](C)CC[C@@H]([C@H]2C)[C@@]35OO4)O[C@@H]2O[C@]3(C)CC[C@H]4[C@H](C)CC[C@@H]1[C@@]24OO3", "Potency": "1.3 nM (active)"}, {"compound": "CC(=O)O[C@@]12CO[C@@H]1C[C@H](O)[C@@]1(C)C(=O)[C@H](O)C3=C(C)[C@@H](OC(=O)[C@H](O)[C@@H](NC(=O)OC(C)(C)C)c4ccccc4)C[C@@](O)([C@@H](OC(=O)c4ccccc4)[C@H]21)C3(C)C", "activity change, negative = inhibition": "-97.1%"}, {"compound": "CNCCCCOc1ccccc1Cc1ccccc1", "activity change, negative = inhibition": "206%"}, {"compound": "CC(C)N=C(N)N=C(N)Nc1ccc(Cl)cc1", "activity change, negative = inhibition": "190%"}, {"compound": "CN(C)CC/C=C1\\c2ccccc2COc2ccccc21", "Potency": "1430 nM (active)"}, {"compound": "OB1OCc2cc(F)ccc21", "activity change, negative = inhibition": "5.84%"}, {"compound": "C[C@H]1Cc2c([nH]c3cc(Cl)c(F)cc23)[C@@]2(N1)C(=O)Nc1ccc(Cl)cc12", "activity change, negative = inhibition": "-103%"}, {"compound": "CC1=CC(=O)c2ccccc2C1=O", "activity change, negative = inhibition": "-98.6%"}, {"compound": "Cc1cccc(C)c1OCC(=O)N[C@@H](Cc1ccccc1)[C@@H](O)C[C@H](Cc1ccccc1)NC(=O)[C@H](C(C)C)N1CCCNC1=O", "activity change, negative = inhibition": "-98.3%"}, {"compound": "CCOc1ccccc1O[C@H](c1ccccc1)[C@H]1CNCCO1", "activity change, negative = inhibition": "201%"}, {"compound": "CO[C@H]1O[C@@H]2O[C@@]3(C)CC[C@@H]4[C@@H](C)CC[C@@H]([C@H]1C)[C@@]24OO3", "activity change, negative = inhibition": "172%"}, {"compound": "C[C@H]1[C@@H](CCC(=O)Nc2ccc(F)cc2)O[C@@H]2O[C@]3(C)CC[C@@H]4[C@H](C)CC[C@@H]1[C@@]24OO3", "activity change, negative = inhibition": "203%"}, {"compound": "Cc1c2oc3c(C)ccc(C(=O)NC4C(=O)NC(C(C)C)C(=O)N5CCCC5C(=O)N(C)CC(=O)N(C)C(C(C)C)C(=O)OC4C)c3nc-2c(C(=O)NC2C(=O)NC(C(C)C)C(=O)N3CCCC3C(=O)N(C)CC(=O)N(C)C(C(C)C)C(=O)OC2C)c(N)c1=O", "note": "(stereo not given) (I: TVP[Sar][NMeV] / II: TVP[Sar][NMeV]; ester I:1-I:C, II:1-II:C; linker I:N-II:N via Actinocin(9to1); configuration not given here)", "Potency": "2.4 nM (active)"}, {"compound": "C[N+]1(C)CCC(=C(c2ccccc2)c2ccccc2)CC1", "activity change, negative = inhibition": "-90.3% [at 14.2 µM]"}, {"compound": "CN1CCN(CCCN2c3ccccc3Sc3ccc(S(=O)(=O)N(C)C)cc32)CC1", "Potency": "1140 nM (active)"}, {"compound": "C[C@@H]1Cc2c([nH]c3cc(Cl)c(F)cc23)[C@]2(N1)C(=O)Nc1ccc(Cl)cc12", "activity change, negative = inhibition": "-101%"}, {"compound": "C=Cc1c(C)c2cc3nc(cc4[nH]c(cc5nc(cc1[nH]2)C(C)=C5CCC(=O)OC)c(CCC(=O)O)c4C)[C@@]1(C)C3=CC=C(C(=O)OC)[C@H]1C(=O)OC", "Potency": "359 nM (active)"}, {"compound": "COc1ncnc(NS(=O)(=O)c2ccc(N)cc2)c1OC", "Potency": "1880 nM (active)"}]}]}
